Data reported in the supplement of paper PMC8253809.
“And” between values parts separate entries of the source, which are not always exact repeats. Identical values can stand only once.

Columns and labels:
Test in all cases: growth inhibition (% activity, log2 RLU normalised to DMSO / staurosporine); higher = more growth inhibition
Conditions in all cases: 33 µM
[1] = test system: DIPGX29 (H3.3 K27M diffuse intrinsic pontine glioma line)
Outline: (§1)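 The growth-inhibition value comes from CellTiter-Glo luminescence, log2-transformed, normalised per plate to % activity between solvent and positive control wells, and taken as the median over replicates. Treatment of pHGG cell lines and H9-derived neural stem cells with approved drugs was at a single final concentration of about 33 μM, in triplicate, for 7 days at 37 °C, 5% CO2.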

[2] = test system: DIPGX37 (H3.3 K27M diffuse intrinsic pontine glioma line)
Outline: as §1

[3] = test system: DIPGX7 (H3.3 K27M diffuse intrinsic pontine glioma line)
Outline: as §1

[4] = test system: DIPGX9 (diffuse intrinsic pontine glioma line)
Outline: as §1

[5] = test system: HGGX39 (paediatric high-grade glioma line)
Outline: as §1

[6] = test system: HGGX6 (H3.3 G34R paediatric high-grade glioma line)
Outline: as §1

[7] = test system: HNSC
Outline: as §1

[8] = test system: SUDIPGIV (diffuse intrinsic pontine glioma line)
Outline: as §1

[9] = test system: SUDIPGVI (diffuse intrinsic pontine glioma line)
Outline: as §1

[10] = test system: SUDIPGXIII (diffuse intrinsic pontine glioma line)
Outline: as §1

| Structure (SMILES) | growth inhibition [1] | growth inhibition [2] | growth inhibition [3] | growth inhibition [4] | growth inhibition [5] | growth inhibition [6] | growth inhibition [7] | growth inhibition [8] | growth inhibition [9] | growth inhibition [10] |
| --- | --- | --- | --- | --- | --- | --- | --- | --- | --- | --- |
| O=C(CCCN1CCN(c2ccccn2)CC1)c1ccc(F)cc1 | 1.87% | 0.83% | 5.21% | 1.29% | 4.4% | 3.31% | 1.17% | 0.0159% | -3.95% | 2.26% |
| C[C@H](N[C@@H](CCc1ccccc1)C(=O)O)C(=O)N1CCC[C@H]1C(=O)O | -1.89% | -2.46% | 0.194% | -1.9% | -1.61% | -3.59% | -1.1% | -2.75% | -6.88% | -1.42% |
| CC1CC(OC(=O)C(O)c2ccccc2)CC(C)(C)C1 (stereo not given) | -0.681% | 1.83% | 0.84% | 0.0624% | 1.43% | -3.88% | 10.7% | 2.02% | 0.402% | 1.8% |
| CCn1cc(C(=O)O)c(=O)c2cc(F)c(N3CCNCC3)nc21 | -0.406% | 0.315% | -0.279% | -2.11% | 0.108% | -1.99% | 2.46% | 0.478% | 0.763% | 0.429% |
| CC(NCCc1ccc(O)cc1)C(O)c1ccc(O)cc1 (stereo not given) | -0.577% | -0.38% | -0.502% | 1.19% | 1.54% | -0.151% | -0.0915% | -0.121% | 1.63% | -1.5% |
| N=C(N)N/N=C/c1c(Cl)cccc1Cl | 1.41% | 1.84% | 1.08% | 1.59% | 4.69% | 2.81% | 1.67% | 7.04% | 3.21% | 1.52% |
| COc1cc(/C=C/C(=O)CC(=O)/C=C/c2ccc(O)c(OC)c2)ccc1O | -0.948% | 1.27% | 1.4% | 0.547% | 0.698% | 1.98% | -1.04% | -2.56% | 0.323% | -11.1% |
| O=C1OC(CN2CCOCC2)CN1/N=C/c1ccc([N+](=O)[O-])o1 (stereo not given) | -1.53% | 1.22% | -0.714% | -0.52% | -0.169% | 0.852% | -1.5% | -2.29% | -0.066% | -18.3% |
| CC(C)(C)c1ccc(C(O)CCCN2CCC(C(O)(c3ccccc3)c3ccccc3)CC2)cc1 (stereo not given) | -0.594% | -0.074% | 0.488% | 0.591% | 2.84% | 1.58% | 0.144% | -0.418% | -2.2% | -0.826% |
| C[C@]12CC[C@@H]3c4ccc(O)cc4CC[C@H]3[C@@H]1C[C@@H](O)[C@@H]2O | -2.64% | -2.04% | -1.85% | -3.27% | -3.05% | -3.15% | 1.55% | -0.339% | -10.4% | 1.55% |
| Nc1nccs1 | -0.162% | 1.62% | -0.134% | 1.18% | -0.0642% | -1.25% | 5.02% | 0.246% | 1.08% | 0.0518% |
| OC[C@H]1O[C@H](O[C@]2(CCl)O[C@H](CCl)[C@@H](O)[C@@H]2O)[C@H](O)[C@@H](O)[C@H]1Cl | -2.41% | -0.64% | -2.77% | -3.01% | -2.1% | -2.77% | -5.57% | -0.426% | -3.09% | 0.882% |
| CCCCNc1ccc(C(=O)OCCN(C)C)cc1 | -1.31% | -0.907% | 0.627% | -0.979% | 5.11% | 4.5% | 0.385% | -0.481% | -2.2% | 1.02% |
| COc1c2ccoc2cc2oc(=O)ccc12 | 0.175% | -0.379% | 0.232% | 1.51% | 1.71% | 2.12% | -1.02% | 0.44% | 0.394% | -0.028% |
| CCCCOc1cc(C(=O)OCCN(CC)CC)ccc1N | 0.216% | -0.547% | 1.69% | 0.918% | 14.2% | 9.49% | -2.2% | 4.07% | -0.0266% | 2.42% |
| CC1CCc2c(N3CCC(O)CC3)c(F)cc3c(=O)c(C(=O)O)cn1c23 (stereo not given) | 1.83% | 2.99% | 1.32% | 2.53% | 3.35% | 2.89% | 4.09% | 0.692% | 3.03% | -1.17% |
| CNC(=O)c1ccc(N2C(=S)N(c3ccc(C#N)c(C(F)(F)F)c3)C(=O)C2(C)C)cc1F | 0.905% | -0.457% | 1.36% | 1.43% | 6.4% | 1.33% | 4.97% | 1.84% | -1.51% | 1.86% |
| CC(C)C[C@H](NC(=O)[C@H](Cc1ccccc1)NC(=O)c1cnccn1)B(O)O | 53.3% | 60.7% | 60% | 59.1% | 58.5% | 60.1% | 64.2% | 59.3% | 56.3% | 69.9% |
| O=NN(CCCl)C(=O)NC1CCCCC1 | 0.207% | 0.604% | 3.11% | 1.74% | 2.6% | 0.392% | 8.64% | 0.873% | 2.64% | 0.32% |
| N=C(N)NC(=N)NCCc1ccccc1 | 2.55% | 2.09% | 2.16% | 3.4% | 3.43% | 1.66% | 13% | 3.22% | 7.27% | 2.1% |

| Structure (SMILES) | growth inhibition [1] | growth inhibition [2] | growth inhibition [3] | growth inhibition [4] | growth inhibition [5] | growth inhibition [6] | growth inhibition [7] | growth inhibition [8] | growth inhibition [9] | growth inhibition [10] |
| --- | --- | --- | --- | --- | --- | --- | --- | --- | --- | --- |
| CCCCC(=O)O[C@H]1CC[C@H]2[C@@H]3CCc4cc(O)ccc4[C@H]3CC[C@]12C | 2.95% | 4.39% | 2.96% | 8.03% | 1.99% | -1.05% | 72.8% | 2.52% | -2.97% | 1.55% |
| Nc1ccn(C2CSC(CO)O2)c(=O)n1 (stereo not given) | 0.0189% | 0.319% | -0.231% | 0.518% | 0.787% | -0.895% | 1.26% | -0.385% | 1.46% | 0.705% |
| O=C(O)CSCC(=O)NC1CCSC1=O (stereo not given) | 0.54% | -0.388% | -0.264% | -0.495% | 0.576% | -1.19% | -1.48% | 0.118% | 1.47% | -6.51% |
| C=C1CC[C@H](O)C/C1=C/C=C1\CCC[C@]2(C)[C@@H]([C@H](C)/C=C/[C@H](C)C(C)C)CC[C@@H]12 | 3.21% | 5.04% | 5.34% | 3.65% | 7.46% | 4.35% | 9.22% | 3.53% | 4.49% | 0.866% |
| CC(=O)Oc1ccccc1C(=O)O | 0.978% | 2.47% | 1.52% | 1.57% | 2.08% | 4% | 0.311% | -1.34% | 2.68% | -16% |
| CCn1cc(C(=O)O)c(=O)c2cnc(N3CCCC3)nc21 | -2.15% | -2.01% | -0.632% | -0.749% | -1.43% | 0.0128% | -2.86% | -0.463% | -0.722% | -2.7% |
| O=C(Nc1cccc2c(=O)cc(-c3nnn[nH]3)oc12)c1ccc(OCCCCc2ccccc2)cc1 | 2.7% | 2.86% | 2.31% | 0.614% | 2.23% | -2.27% | 52.4% | 2.11% | 1.62% | 2.22% |
| C[C@@]12C[C@@]3(O)O[C@@H](O1)[C@]1(COC(=O)c4ccccc4)[C@H]3C[C@@]12O[C@@H]1O[C@H](CO)[C@@H](O)[C@H](O)[C@H]1O | -0.664% | 0.987% | -0.876% | 1.21% | -0.682% | 1.84% | -1.36% | -1.25% | 0.677% | -13.1% |
| COc1ccccc1OCC(O)CN1CCN(CC(=O)Nc2c(C)cccc2C)CC1 (stereo not given) | -3.85% and 2.95% | -0.299% and 2.63% | -1.1% and 4.84% | -2.23% and 2.88% | -2.5% and 3.07% | -1.8% and 1.36% | -2.11% and 14% | -2.68% and 2.7% | -1.9% and -0.296% | -2.34% and -1.26% |
| Cc1c(-c2ccc(O)cc2)n(Cc2ccc(OCCN3CCCCCC3)cc2)c2ccc(O)cc12 | 22.4% | 0.0572% | 20.3% | 1.94% | 8.64% | 16.4% | 26.1% | 18.8% | -5.95% | 1.05% |
| CCOC(=O)OC(C)OC1=C(C(=O)Nc2ccccn2)N(C)S(=O)(=O)c2ccccc21 (stereo not given) | -0.868% | 0.235% | -2.67% | -1.56% | -0.486% | -1.42% | -2.72% | -2.47% | -3.26% | -1.05% |
| CO[C@H]1C[C@@H]2CC[C@@H](C)[C@@](O)(O2)C(=O)C(=O)N2CCCC[C@H]2C(=O)O[C@H]([C@H](C)C[C@@H]2CC[C@@H](OCCO)[C@H](OC)C2)CC(=O)[C@H](C)/C=C(\C)[C@@H](O)[C@@H](OC)C(=O)[C@H](C)C[C@H](C)/C=C/C=C/C=C/1C | 4.26% | 2.47% | 3.53% | 14% | 8.9% | 7.45% | 7.71% | 1.16% | 10.5% | 1.36% |
| O=c1[nH]c(=O)n([C@H]2C[C@H](O)[C@@H](CO)O2)cc1F | 18.6% | 6.96% | 12.8% | 10.7% | 10.9% | 14.3% | 67.3% | 26.2% | 4.66% | 6.72% |
| CC(C)(C)CC(C)(C)c1ccc(O)c(Cc2ccc(Cl)cc2Cl)c1 | 1.52% | -4.36% | 1.89% | 0.915% | 0.861% | -1.71% | 13.3% | 3.83% | -0.854% | 3.25% |
| CN1C(C(=O)Nc2ccccn2)=C(O)c2ccccc2S1(=O)=O | -1.78% | 1.01% | -0.635% | -1.57% | 0.433% | -2.07% | 2.62% | -1.29% | 0.752% | -1.07% |
| CN(C)[C@@H](CCOc1cccc2ccccc12)c1ccccc1 | 10.6% | 0.861% | 6% | 3.36% | 5.09% | 0.0424% | 67.5% | 3.4% | -2.24% | 0.415% |
| O=C(N/N=C/c1ccc([N+](=O)[O-])o1)c1ccc(O)cc1 | 6.1% | 2.69% | 4.79% | 5.76% | 11% | 4.58% | 17.4% | 18.5% | 13.9% | 2.98% |
| CCOCC(O)COc1ccc(NC(=O)CC[S+](C)C)cc1 (stereo not given) | -1.2% | -0.984% | -0.388% | 0.757% | -1.5% | -2.39% | -2.31% | -1.12% | -0.872% | 0.764% |
| CN1CCC[C@H]1c1cccnc1 | 0.174% | 0.939% | -1.09% | -1.61% | 2.08% | 0.579% | -0.787% | -0.338% | -0.198% | 1.09% |
| CCCCCCNC(=O)n1cc(F)c(=O)[nH]c1=O | 5.51% | 0.97% | 4.27% | 14% | 6.44% | 9.38% | 24.6% | 11.2% | 3.57% | 2.43% |
